Experimental data taken from PubChem BioAssay (EPA / NIEHS).
Active and inactive are the calls of the source. How the source made its calls: active means hit-call score of the fitted dose curve at least 0.9, where 1 is the maximum; inactive means score below 0.9.

Each molecule was assayed on TIMP1, TIMP1 (gene 7076) (assay: LTEA_HepaRG_TIMP1: Life Technologies and Expression Analysis (LTEA) Assay for TIMP1 using HepaRG (AID 2283534;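 on outcome: TaqMan qRT-PCR signal normalized to ACTB GAPDH and POLR2A housekeeping genes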)). Conditions: mRNA level, 48 h; actives raise or lower the signal.
Procedure: LTEA_HepaRG is a cell based, multiplexed-readout assay that uses HepaRG, a human liver cell line, with measurements taken at 48 hours after chemical dosing on a 96-well plate.LTEA_HepaRG_TIMP1 is one of 102 assay component(s) measured in the LTEA HepaRG cell culture assay. It is a marker of Cell proliferation, survival, death.Data from the assay component LTEA_HepaRG_TIMP1 was analyzed into 1 endpoint. This assay endpoint, LTEA_HepaRG_TIMP1, was analyzed with bidirectional fitting relative to DMSO as the negative control and baseline of activity. Using a type of inducible reporter, measures of mRNA induction for gain or loss-of-signal activity can be used to understand regulation of transcription factor activity. To generalize the intended target to other relatable targets, this assay endpoint is annotated to the protease inhibitor intended target family, where the subfamily is metalloproteinase inhibitor.
A total of 1060 chemcials from the ToxCast library were tested in eight-point concentration-response experiments. Cell culture and cytotoxicity assays were conducted at Thermo Fisher Scientific's Custom Services facility (Madison, WI). A single lot of human HepaRG cells (Thermo Fisher Scientific, Frederick, MD) was used for the cell culture experiments. 96-well format collagen type I coated plates of human HepaRG cells were prepared using established methods. Briefly, cryopreserved HepaRG cells were thawed, plated at a density of approximately 100,000 cells/well in HepaRG Thaw, Plate, and General Purpose media (HPRG770, Thermo Fisher Scientific), and incubated for 48 hours. 0.5% DMSO was selected as vehicle control to balance the requisite need of DMSO in HepaRG cultures to maintain differentiation (for example, baseline metabolism, proportions of hepatocytes vs. cholangiocytes), while enabling further hepatic receptor pathway activation (for example, PXR and CAR) in response to chemical exposure. 48 hours after plating, the culture medium was replaced with HepaRG Serum-Free Incudtion Media. Cells were exposed to each test chemical in duplicate and maintained in CO2 incubators for another 48 hours. Chemical plates were thawed to room temperature and 200x concentrations of treatment groups were prepared. 8-point conentration-reponse curves were made with the highest exposure at 100 uM, followed by half-log dilutions, all in 0.5% DMSO. Each test plate contained variouse controls, induction positive controls (1mM phenobarbital), cytotoxicity positive controls ([…] aflatoxin B1), vehicle controls (0.5% DMSO), and total lysis controls (0.5% DMSO). Cell morphology images were taken using an Essen IncuCyte FLR automated microscope, with six 96-well plates imaged in about 24 minutes. Images were captured and exported and JPEG files. Spent culture media was transfered to black-well plates for the LDH assay, and remaining media was sorted at -80 C for later use. Cells were treated with RLT buffer and frozen until shipped for gene expression analysis. Total RNA was isolated from the cell suspension in 75 uL of Buffer RLT (Qiagen, Germantown, MD 20874) by Quintiles/Expression Analysis (Durham, NC) using a custom isolation procedure. Total RNA from each plate well was transferred to a preamplification plate. Fluidigm's 96.96 Dynamic ArrayTM (Fluidigm, Amsterdam, the Netherlands) technology was used for gene expression analyses by quantitative reverse transcription polymerase chain reaction (qRT-PCR, performed by Quintiles/Expression Analysis, Durham, NC)89. Standard TaqManTM Assays (Applied Biosystems/ThermoFisher Scientific, Foster City, CA) were used to assess the expression of 93 genes selected based on their selectivity and sensitivity to important hepatic receptors known to be modulated by environmental chemicals; importance in human hepatocyte functionality; and hepatotoxicity. […]
For `CCCOC(=O)c1ccc(O)cc1`, the outcome was “inactive”.
With `COCC(C)O` (stereo not given) the outcome was “inactive”.
With `CCCCCCC(=O)O` the outcome was “inactive”.
`Cc1cc(C)c(O)c(C)c1` was tested, and the outcome was “inactive”.
In the case of `CC1=C(/C=C/C(C)=C/C=C/C(C)=C/C(=O)O)C(C)(C)CCC1`, the outcome is reported as “inactive”.
In the case of `CCCCCCCCC(=O)O`, the outcome is reported as “inactive”.
`CC[C@H](C)[C@@H](C(=O)O)n1sc2ccccc2c1=O` was tested, and the outcome was “inactive”.
With `CCc1ccc(CCOc2ccc(CC3SC(=O)NC3=O)cc2)nc1` (stereo not given) the outcome was “inactive”.
`CCC(=C(c1ccc(O)cc1)c1ccc(OCCN(C)C)cc1)c1ccccc1` was tested, and the outcome was “inactive”.
With `N#C[C@@H]1CC(F)(F)CN1C(=O)CNC1CC2CCC(C1)N2c1ncccn1` (stereo not given in full) the outcome was “inactive”.
For `COCC(C)OCC(C)O` (stereo not given), the outcome was “inactive”.
`c1ccc2c(c1)Cc1ccccc1-2` was tested, and the outcome was “inactive”.
`CCCCOCCO` was tested, and the outcome was “inactive”.
`CCCCCCCC(=O)O` was tested, and the outcome was “inactive”.
With `c1ccc2c(c1)ccc1ccccc12` the outcome was “inactive”.
For `CC[C@H](c1ccc(O)cc1)[C@@H](CC)c1ccc(O)cc1`, the outcome was “inactive”.
`CC(C)(C)CC(C)(C)c1ccc(O)c(-n2nc3ccccc3n2)c1` was tested, and the outcome was “inactive”.
In the case of `CCCCC(CC)COC(=O)CCCCC(=O)OCC(CC)CCCC` (stereo not given), the outcome is reported as “inactive”.
With `C#C[C@]1(O)CC[C@H]2[C@@H]3CCC4=CC(=O)CC[C@@H]4[C@H]3CC[C@@]21C` the outcome was “inactive”.
For `CN1CCC[C@H]1c1cccnc1`, the outcome was “inactive”.
`CC(C)(C)c1cc(C(C)(C)C)c(O)c(C(C)(C)C)c1` was tested, and the outcome was “inactive”.
In the case of `CC(=O)CC(C)(C)O`, the outcome is reported as “inactive”.
In the case of `Oc1cccc(O)c1`, the outcome is reported as “inactive”.
In the case of `Cc1cc(CCN2CCN(c3nsc4ccccc34)CC2)cc2c1NC(=O)CC2(C)C`, the outcome is reported as “inactive”.
For `O=[N+]([O-])c1ccc(O)cc1`, the outcome was “inactive”.
With `COC(=O)CCCCC(=O)OC` the outcome was “inactive”.
`CCCCCCCCCCCCc1ccccc1S(=O)(=O)O` was tested, and the outcome was “inactive”.
With `CC(=O)NC1(c2cccc(F)c2)CCN(CC[C@@]2(c3ccc(Cl)c(Cl)c3)CN(c3ccccc3)C(=O)CO2)CC1` the outcome was “inactive”.
`OC1CCC(C2CCCCC2)CC1` (stereo not given) was tested, and the outcome was “inactive”.
`CCCOc1sc(C(=O)N2CCC(c3cc(CN)ccc3F)CC2)c(C)c1Br` was tested, and the outcome was “inactive”.
For `CCCCCCCCCCCCCCCS(=O)(=O)Oc1ccccc1`, the outcome was “inactive”.
For `CCCCC(CC)COC(=O)CCCCC(=O)OCc1ccccc1` (stereo not given), the outcome was “inactive”.
With `CC#C[C@]1(O)CC[C@H]2[C@@H]3CCC4=CC(=O)CCC4=C3[C@@H](c3ccc(N(C)C)cc3)C[C@@]21C` the AC50 was 83.9 µM (active).
With `O=C(OCCOCCOC(=O)c1ccccc1)c1ccccc1` the outcome was “inactive”.
`C[C@@H]1C[C@H]2[C@@H]3CCC4=CC(=O)C=C[C@]4(C)[C@@]3(F)[C@@H](O)C[C@]2(C)[C@@]1(O)C(=O)COP(=O)(O)O` was tested, and the outcome was “inactive”.
`OC1CCCCC1` was tested, and the outcome was “inactive”.
For `CCc1nn(C2CCCCC2)c2cc(C3(C#N)CCC(C(=O)O)CC3)ccc12` (stereo not given), the AC50 was 33.8 µM (active).
In the case of `O=C(O)Cc1cc(I)c(Oc2cc(I)c(O)c(I)c2)c(I)c1`, the outcome is reported as “inactive”.
`O=c1c(-c2ccc(O)cc2)coc2cc(O)ccc12` was tested, and the outcome was “inactive”.
For `NC(=O)N1C(=O)C(C(=O)c2cc(Cl)cs2)c2cc(F)c(Cl)cc21` (stereo not given), the AC50 was 85.2 µM (active).
